# Experimental data reported in PubChem BioAssay (NCATS).
# Inconclusive results are not listed. A number with no mark means an inactive call. The source made the active and inactive calls. The call rests on the fitted dose curve; in most records, active means well fitted inhibition curve with a large enough effect; inconclusive means small, poorly fitted or top-dose-only effect; inactive means flat fitted curve, though single readings scatter.
# System: CRL-7250
# Assay: Cytotoxic Profiling of Annotated Libraries Using Quantitative High-Throughput Screening (AID 1296008); further: nearly all actives have a fitted effect of over 60% in size
# Details: Five cell lines viability, CellTiter-Glo ATP luminescence, 48-72 h; max response: hits give low values
# Method in brief: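 Cytotoxicity was measured as CellTiter-Glo ATP luminescence, read after 10 min at room temperature. Compound treatment of the cells lasted 48 or 72 hr at 37 degrees Celsius in a qHTS format.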
# On the % scale 0 is the no-effect control and ±100 the full control effect; potency means the concentration at half of the fitted maximal effect.
Compound,max response,Potency,outcome
COc1cc(C(=O)OC[C@H]2O[C@@H](Oc3ccccc3/C=C/C(=O)O)[C@H](O)[C@@H](O)[C@@H]2O)cc(OC)c1OC,-2.66%,–,–
COc1cc2c(cc1O)[C@H](c1ccc(O[C@@H]3O[C@H](CO)[C@@H](O)[C@H](O)[C@H]3O)c(OC)c1)[C@@H](CO)[C@](O)(CO)C2,4.77%,–,–
C=CC(=O)Nc1cccc(CN2C(=O)N(c3c(Cl)c(OC)cc(OC)c3Cl)Cc3cnc(NCCCCN(CC)CC)nc32)c1,–,10.3 µM (active),–
CC1(C)CC[C@]2(C(=O)O[C@@H]3O[C@H](CO)[C@@H](O)[C@H](O)[C@H]3O)CC[C@]3(C)C(=CCC4[C@@]5(C)CC[C@H](O[C@@H]6O[C@H](C(=O)O)[C@@H](O)[C@H](O[C@@H]7O[C@H](CO)[C@H](O)[C@H](O)[C@H]7O)[C@H]6O)C(C)(C)C5CC[C@]43C)C2C1 (stereo not given in full),-0.842%,–,–
C[C@@H]1C(=O)OC[C@H]2C(C(=O)O)=C[C@@H]3CC(C)(C)C[C@]312,–,–,inactive
CCOC(=O)c1cc(C#N)c(N2CCC(C(=O)NS(=O)(=O)Cc3ccccc3)CC2)nc1C,–,–,inactive
CC1C(=O)CC2C3CCC(C(=O)O)C12CC3(C)CO (stereo not given),-22.2%,–,–
CC(O)/C=C/C1(O)C(C)C(O[C@@H]2O[C@H](CO)[C@@H](O)[C@H](O)[C@H]2O)C(O)CC1(C)C (stereo not given in full),0.975%,–,–
CC1CCC2C(C(=O)O)=COC(O[C@@H]3O[C@H](CO)[C@@H](O)[C@H](O)[C@H]3O)C12 (stereo not given in full),-11.5%,–,–
CCN1CCN(Cc2ccc(NC(=O)Nc3ccc(Oc4cc(NC)ncn4)cc3)cc2C(F)(F)F)CC1,–,25.9 µM (active),–
